# Only some compounds are listed: those with a hit (about 8.1% of all), similar ones and a draw of the others.
# KB-V1 MDR tox: KB-V1 MDR subline cytotoxicity | 3.4% of 400,000 active | KB-V1 MDR cells viability, CellTiter-Glo, 72 h | Potency, µM (doses to about 46.1 µM), most hits filed as cytotoxic | AID 1347076; further: on the % scale 0 is the no-effect control and ±100 the full control effect; nearly all actives have a fitted effect of over 60% in size
#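 Cells of the MDR subline KB-V1 are plated, dosed with compound at multiple concentrations, and incubated 72 h at 37 degrees C; CellTiter-Glo is then added and luminescence read after 10 min.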
# MCF10A rerep: inducers of DNA re-replication in MCF 10A breast cells; 2.9% of 350,000 active; Potency, µM (top dose mostly 46.1 µM), for the others: at the highest dose activity, positive = re-replication, most hits filed as activators; AID 624296; MCF 10A DNA re-replication, Hoechst nuclear intensity, 48 h; further: % of control where 0% means no effect; nearly all actives have a fitted effect of over 50% in size
# ELG1 DNA repair: ELG1-dependent DNA repair inhibition; Potency, µM (titrated, usually from 46.1 µM), inactives show at the highest dose activity change, negative = inhibition, actives largely listed as inhibitors; HEK293T ELG1-luciferase reporter, luminescence, 16 h; DNA damage induced by 5-fluorouridine; 2.3% of 330,000 active; further: on the % scale 0 is the no-effect control and ±100 the full control effect; nearly all actives have a fitted effect of over 55% in size
#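 HEK293T cells expressing luciferase-tagged ELG1 (2,000/well) received 5-Fluorouridine plus compound or DMSO for 16 hr at 37 °C. Luciferase was read by ONE-Glo luminescence after 30 min at room temperature.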
# KB-3-1 tox: KB-3-1 parental cell cytotoxicity; 1.4% of 400,000 active; Potency, µM (highest dose often 46.1 µM), hits mostly cytotoxic; KB-3-1 viability, CellTiter-Glo ATP luminescence, 72 h; AID 1347075; further: on the % scale 0 is the no-effect control and ±100 the full control effect; nearly all actives have a fitted effect of over 60% in size
#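 Multi-concentration cytotoxicity screen in KB-3-1 cells grown in DMEM lacking phenol red with 10% FBS. After 72 h at 37 °C with compound, ATP-dependent luminescence was recorded.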
# SW480 rereplic: DNA re-replication induction in SW480 cells; SW480 DNA re-replication, Hoechst DNA content imaging, 48 h; Potency, µM (titrated, usually from 46.1 µM), for the others: at the top dose re-replication activation, hits mostly activators; 1.8% of 340,000 active; further: % of control where 0% means no effect; nearly all actives have a fitted effect of over 55% in size
#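 Image-based read-out: total Hoechst fluorescence of nuclei (405 nm excitation, 500-530 nm emission), with hits raising the fraction of high-intensity nuclei. SW480 colon cells incubated 48 hr with compounds at 37 C.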
# The depositor's hits bear a star; i = inactive; ? = inconclusive; / = no result given; ! = repeats disagree; [ ] = another dose, or the depositor's remark. The call rests on the fitted dose curve; in most records, active means well fitted curve in the direction sought with a large enough effect; inconclusive means small, poorly fitted or top-dose-only effect, or another doubt; inactive means no such curve, though single readings can be large; an effect the other way counts as inactive or inconclusive. Potency means the concentration at half of the fitted maximal effect.
SMILES,KB-V1 MDR tox,MCF10A rerep,ELG1 DNA repair,KB-3-1 tox,SW480 rereplic
CC(=O)NC(c1cccs1)c1cc(F)c2cccnc2c1O (stereo not drawn),i,-18%,?,10µM*,?
CN1CCN(c2ccccc2NC(=O)c2cc3ccccc3o2)CC1,?,8%,4%,i,7%
COc1ccc(OCc2cc(C(=O)NC(C)Cc3cccnc3)no2)c(Cl)c1 (stereo not drawn),?,9%,11%,i,8.2µM*
COc1cc(C(C(=O)NC2CCCCC2)N(C(=O)Cc2c[nH]c3ccccc23)c2ccccc2C)cc(OC)c1OC (stereo not drawn),i,17%,0%,i,1%
COc1cc(C2(O)CCCCC2C)cc(OC)c1OC (stereo not drawn),i,-89%,3%,i,3%
COc1ccc(OCCN2CCC(C(=O)NC(c3ccc(C)cc3)c3ccccn3)CC2)cc1 (stereo not drawn),i,/,/,i,/
Cc1cccc(NC(=O)c2sc(Cl)nc2-c2ccccc2)c1,i,26%,7%,?,-3%
CCN1CCc2c(OCC(=O)N3CCc4ccccc43)cccc2C1=O,/,/,-2%,/,/
O=C(NNC(=O)c1cc(-c2cccnc2)nc2ccccc12)Nc1ccc(Cl)cc1,i,?,?,?,-5%
COc1ccc(C(CNC(=O)c2cccc(S(=O)(=O)NCc3ccccc3)c2)N2CCOCC2)cc1 (stereo not drawn),18µM*,-4%,0%,i,-1%
CCN(CCCNC(=O)CCc1nc(-c2ccc(OC)cc2)no1)c1cccc(C)c1,i,20%,18µM*,i,13%
O=[N+]([O-])c1ccc(/C=N/Nc2nc(N3CCCCCC3)nc(N3CCCCCC3)n2)o1,?,?,23µM*,6.5µM*,?
NC(=O)c1ccc(-n2nnnc2SCC(=O)NC2CCCCC2)cc1,i,5%,?,i,7%
CCN1CCN(c2nc(-c3ccccn3)nc3ccccc23)CC1,5.2µM*,6%,?,i,?
CC(=O)c1ccccc1C(=O)N1CCCC(CCC(=O)N2CCN(c3ccccn3)CC2)C1 (stereo not drawn),i,13%,23µM*,i,-6%
O=C(NCc1ccccc1)C1CCC(=O)N(CC2CCCCC2)C1 (stereo not drawn),i,2%,12%,i,-1%
COc1ccc(OC)c(C(=O)CSc2nnc(C3CC3)n2C2CC2)c1,i,/,/,16µM*,/
COc1ccc2[nH]c(=O)c(CN(C(=O)NC3CCCCC3)C3CCCCC3)cc2c1,10µM*,2%,1%,?,16%
O=C(O)COCC(=O)Nc1ccc(Oc2ncnc3cc(Cl)ccc23)nc1,i,-9%,0%,i,-40%
CCCCC(=O)N1C/C=C\C(c2ccc(OC)cc2)N(Cc2ccc(F)cc2)C(=O)[C@H]1Cc1ccccc1 (stereo partly drawn),i,?,?,?,3.7µM*
COc1cc(OC)c2c(C)cc(=O)oc2c1C(CCN1CCOCC1)c1ccc2c(c1)OCO2 (stereo not drawn),i,16%,?,i,-2%
COc1ccccc1CN(C)CC(=O)Nc1cccc2ccccc12,i,1%,-8%,i,-16%
CC(=O)Nc1ccc(-c2csc(NNC(=O)c3ccccc3)n2)cc1,i,?,13%,i,7%
Cc1c(C)c2ccc(OCC(=O)Nc3ccc(S(N)(=O)=O)cc3)c(C)c2oc1=O,i,18µM*,18%,i,-1%
O/N=C/c1nc2cc(Cl)ccc2o1,i,2%,25%,i,22%
CCC(CCNC(=O)c1ccccc1)(CCNC(=O)c1ccccc1)[N+](=O)[O-],21µM*,2%,/,i,-3%
C=CCn1c(=O)n2ncnc2c2c3c(sc21)CCCC3,15µM*,-1%,-17%,i,-10%
O=C(CCNC(=O)c1ccccc1Cl)Nc1cccc(S(=O)(=O)N2CCCCC2)c1,i,6%,?,i,-6%
O=C(Cn1nc2n(c1=O)-c1ccccc1SC2)N/N=C/c1cccs1,i,-1%,-4%,i,-58%
CCn1nc(C(=O)Nc2nc3ccc(C)cc3s2)c2ccccc2c1=O,i,23µM*,4%,i,21µM*

# Screening results (PubChem BioAssay)
